Inconclusive results are not listed. Activity calls are given as the source filed them. Calls follow the shape of the dose curve; as a rule, active = well fitted inhibition curve with a large enough effect; inconclusive = small, poorly fitted or top-dose-only effect; inactive = no such curve, though single readings can be large or run the other way.
Target: Tumor susceptibility gene 101 protein (Homo sapiens) (UniProt Q99816)
Assay: qHTS Assay for Iinhibitors of HIV-1 Budding by Blocking the Interaction of PTAP/TSG101: Hit Validation in TR assay
Details: Tsg101 binding domain + Texas Red-labeled PTAP peptide, fluorescence polarization, 20 min; series mostly up to 57.5 µM; activity change, negative = inhibition: at the top concentration
How it was run: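 Texas Red-PTAP peptide (50 nM) binding to Tsg101 binding domain (10 uM), both final, in pH 7.5 HEPES buffer, read as polarization after 20 min at room temperature; compounds pinned before peptide addition.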
% is scaled to controls: 0 for no effect and ±100 for the full control effect; potency is read from the fitted curve at half-maximal effect.

Tumor susceptibility gene 101 protein (Homo sapiens), sequence (Q99816 whole entry, looked up): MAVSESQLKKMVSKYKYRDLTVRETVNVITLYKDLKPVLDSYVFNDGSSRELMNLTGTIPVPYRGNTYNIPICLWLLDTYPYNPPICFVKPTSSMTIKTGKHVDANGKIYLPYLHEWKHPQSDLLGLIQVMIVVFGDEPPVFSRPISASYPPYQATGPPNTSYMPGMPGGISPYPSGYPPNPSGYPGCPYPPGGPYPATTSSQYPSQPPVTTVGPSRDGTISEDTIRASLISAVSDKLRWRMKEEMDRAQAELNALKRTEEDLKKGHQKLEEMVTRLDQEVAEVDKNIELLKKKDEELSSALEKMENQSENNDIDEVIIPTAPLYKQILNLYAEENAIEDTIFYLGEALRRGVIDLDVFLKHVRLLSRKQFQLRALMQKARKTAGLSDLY

Activity change, negative = inhibition, inactive:
O=C1c2cccc3c(O)ccc(c23)C(=O)N1Cc1ccco1 -0.957%, Cc1c2cc(O)c(=O)cc-2oc2cc(O)c(O)cc12 9.22%, N#CC(C(=O)OC1CCCCC1)c1nc2ccccc2nc1N1CCOCC1 (centres undefined) 2.32%, COc1cccc2c1C(=O)c1c(O)c3c(c(O)c1C2=O)C[C@@](O)(C(=O)CO)C[C@@H]3OC1CC(N)C(O)C(C)O1 (some centres undefined) 20.3%, Cc1ccc(C2C=C(c3ccc(Cl)cc3)Nc3nc(NS(=O)(=O)c4ccccc4)nn32)cc1 (centres undefined) 17.1%, CC1=CC(=C(C#N)c2nc3ccccc3s2)C=C(C)N1c1ccc(F)cc1F 24.7%, O=C1CCCC2=C1Sc1ccc(Cl)cc1N2 17%, CC(=O)c1ccc2c(c1)c(C#N)c1ccccc1[n+]2[O-] -2.93%, CCCN1CCCc2cc(CN)ccc21 -2.1%, CCOC(=O)/C(C#N)=C(C)/C=C1\Sc2ccccc2N1CC 23.7%, O=c1oc2ccccc2nc1/C=C(\O)c1ccc(Br)cc1 1.32%, Cc1cc(C)n2nc3nc4c(cc3c2n1)CCCC4 -6.13%, O=C1Nc2ccccc2/C1=C/c1cnc(-c2ccccc2)[nH]1 -19.2%, CC1CCc2cccc3c2N1c1cc(C#N)c(C#N)cc1O3 (centres undefined) 0.564%, O=[n+]1c2c(n([O-])c3cc(F)c(N4CCCC4)cc31)CCC2 27.5%, CCOC(=O)c1cc2n(c1/N=C/N(C)C)-c1ccccc1C2=O 43.3%, Cc1cc(=O)oc(C)c1C(=O)Nc1ccc2ncccc2c1 27.4%, CCN(CC)c1nc2ccccc2nc1C(C#N)C(=O)NCCc1ccccc1 (centres undefined) 50.5%, CC(=O)Nc1ccc(N=Cc2c(O)ccc3ccccc23)cc1 4.75%, C/C(N)=C(/C#N)C(=O)CSc1ncnc2ccccc12 -2.93%, Nc1ccc2nc3c(=O)n(C4CCCCC4)c(=O)[nH]c3nc2c1 -0.548%, CN(C)CCCN1C(=O)c2cccc3c(Br)ccc(c23)C1=O 57.8%, COc1ccc(CCn2c(NN=C(C)C)nc3c2c(=O)[nH]c(=O)n3C)cc1 2.65%, CNc1c2cccc(C)c2nc2c(C(=O)NCCN(C)C)cccc12 -2.06%, Oc1ccc2ccccc2c1-c1sc(Nc2ccccc2)n[n+]1-c1ccc(F)cc1 3.44%, COc1ccc2c3c(cccc13)C(=O)CC2 2.95%, CCN(CC)CCCNc1ccc2ncn3c4ccc(O)cc4c(=O)c1c23 2.6%, Clc1ccc(C2=CC(c3ccco3)n3ncnc3N2)cc1 (centres undefined) 18.6%, O=C(C1=NN(c2ccccc2)C2C(=O)N(c3ccccc3Cl)C(=O)C12)c1ccccc1 (centres undefined) 19.6%, COc1ccc2nc(N3CCCC3)c(C#N)cc2c1 8.29%, Cc1cccc2cc(/C=C3\N=C(c4ccccc4)OC3=O)c(N3CCOCC3)nc12 -4.21%, Cc1ccc(C)c2nc3sc(C(=O)N4CCCc5ccccc54)c(N)c3cc12 27.2%, Nc1ccc2c3c(cccc13)C(=O)N(c1ccccc1)C2=O -2.6%, COc1ccccc1NC(=O)/C(C#N)=C/c1cc([N+](=O)[O-])ccc1N1CCCC1 -11.4%, CCC/C(C#Cc1ccc(N(C)C)cc1)=C1/c2ccccc2C(=O)N1c1ccccc1 19.8%, Cc1ccc(N=Cc2c(O)ccc3ccccc23)cc1F 18.9%

Potency, active:
CCCCn1c(=O)[nH]c2nc3cc(N)ccc3nc2c1=O 11.6 µM, C=CCn1c(=O)[nH]c2nc3cc(N=CN(C)C)c(C)cc3nc2c1=O 18.3 µM, Oc1c(C=Nc2ccccc2)sc2ccccc12 36.6 µM

From PubChem BioAssay AID651599 (National Center for Advancing Translational Sciences (NCATS), 2012)
